The structures appear in SMILES notation. Screen size: about 4,100 compounds; about 1,600 (39%) were called active. Inconclusive results (about 25%) are left out. The list shows a part of the results. A number with no mark means an inactive call. The call rests on the fitted dose curve; in most records, active means well fitted inhibition curve with a large enough effect; inconclusive means small, poorly fitted or top-dose-only effect; inactive means no such curve, though single readings can be large or run the other way.
On the % scale 0 is the no-effect control and ±100 the full control effect; potency means the concentration at half of the fitted maximal effect.

The nature of this test: qHTS Validation assay for Inhibitors of Plasmodium falciparum Dd2 growth in vitro. Further: nearly all actives have a fitted effect of over 70% in size. As to conditions: P. falciparum Dd2 in RBCs, SYBR Green growth, 72 h; series mostly up to 28.7 µM; activity change, negative = inhibition: at the top concentration. Put shortly: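 P. falciparum Dd2-infected red blood cells (2.5% hematocrit, 0.3% parasitemia) grown 72 h at 37 °C under 5% O2 with compounds in a titration, 29 uM to 0.5 nM final. Growth read as SYBR Green-1 fluorescence after ~16 h lysis; artesunate 300 nM as positive control.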
On the technique in general: In qHTS, concentration-response curves come from the screen itself.
On to `Cc1ccc2c(c1)c1c3n2CCCN(Cc2ccccc2)C3CCC1` (configuration not stated), for which the Potency was 4.22 µM (active).

As for `COc1cc(C2CC(=O)Nc3cc4c(cc32)OCCO4)cc(Br)c1OC` (configuration not stated), the Potency was 5.31 µM (active).

`CN(C)S(=O)(=O)N1CCC(N2C(=O)C(OCC3CC3)C23CCCCC3)CC1` (configuration not stated): the “activity change, negative = inhibition” value is -24%.

Consider `CN1C(=O)COC[C@@H]1[C@H](O)c1ccc(NC(=O)c2ccccc2)cc1`, for which the “activity change, negative = inhibition” value was 35% [at 43.1 µM].

For `Cc1ccc(C)c(Oc2c(C(F)(F)F)oc3c(CN4CCN(C)CC4)c(O)ccc3c2=O)c1`, the Potency is 0.75 µM (active).

As to `CCCCCCNC(=O)Cc1csc2nc(C)c(-c3cc(C)n(-c4cccc(C)c4)n3)c(=O)n12`, the Potency was 15 µM (active).

Take `Cc1ccc(S(=O)(=O)N2CCC(C(=O)NC3CC3)CC2)cc1`: the “activity change, negative = inhibition” value is -28%.

Regarding `CCc1ccc(Oc2c(C(F)(F)F)oc3c(CN4CCN(CC)CC4)c(O)ccc3c2=O)cc1`, the Potency is 0.376 µM (active).

As to `COc1ccc2c(c1)c(CN1CCCCCCN(C)C(=O)[C@@H]3CCC[C@@H]31)cn2C`, the Potency was 15 µM (active).

Turning to `Nc1cc[n+](CC(=O)c2ccc3c(c2)OCCO3)cc1`, the Potency was 13.3 µM (active).

`O=C(C[C@@H]1CCNC[C@@H]1Cc1cc(COc2ccccc2)on1)NCc1cccs1`: the “activity change, negative = inhibition” value is -17.5% [at 43.1 µM].

Consider `O=C(Cn1cc(-c2nnnn2-c2ccc(Cl)cc2)c(=O)c2ccccc21)c1ccccc1`, for which the “activity change, negative = inhibition” value was 10%.

As for `CC1=C[C@@H](CNC(C)C)[C@H](C(C)C)C[C@H]1Cc1nnc(C(C)(C)C)o1`, the “activity change, negative = inhibition” value is -18.7% [at 43.1 µM].

For `COc1ccc(-c2nnc(C[C@@H]3C[C@@H](C(C)C)[C@H](CNCc4cccnc4)C=C3C)o2)cc1`, the Potency is 6.68 µM (active).

On to `CCOC(=O)c1[nH]c(Cc2[nH]c(C(=O)OCC)c(C)c2CCC(=O)OC)c(CCC(=O)OC)c1C`, for which the Potency is 5.31 µM (active).

For the molecule `Cc1ccc(CN2CCCN(Cc3ccncc3)C(c3ccccc3)CC(=O)NCC2)s1` (configuration not stated), the Potency is 2.66 µM (active).

For the molecule `CCOC(=O)N1CCN(c2nc3ccccn3c(=O)c2C=O)CC1`, the “activity change, negative = inhibition” value was -3.78%.

With `COc1cc(Br)c(C2CC(=O)Nc3cc4c(cc32)OCCO4)cc1OC` (configuration not stated), the Potency is 2.37 µM (active).

`COc1cccc(CNC(=O)CN2C(=O)NC3(CCC(C(C)(C)C)CC3)C2=O)c1` (configuration not stated): the “activity change, negative = inhibition” value is -13.8%.

For the molecule `Cc1cc(Br)ccc1NC(=O)c1ccc(NS(=O)(=O)c2c(C)noc2C)cc1`, the “activity change, negative = inhibition” value is 25%.

Take `Cc1ccc(CN2COc3cc(C)c4c(oc(=O)c5ccccc54)c3C2)cc1`: the Potency is 1.33 µM (active).

As to `COCCN1C(=O)CCc2cc(NC(=O)c3ccc4c(c3)OCO4)ccc21`, the “activity change, negative = inhibition” value was -9.58%.

Turning to `N=c1ccn(Cc2ccc(Cl)cc2)cc1`, the Potency is 8.41 µM (active).

Consider `COC(=O)c1nn(-c2ccc3c(c2)CCN3C(C)=O)cc1O`, for which the “activity change, negative = inhibition” value was 45.4%.

Consider `O=C1NC(=O)/C(=C\c2ccc(N3CCOCC3)o2)N1`, for which the Potency was 9.44 µM (active).

Turning to `Nc1cc(Cl)ccc1N1CCCC1`, the “activity change, negative = inhibition” value is 25.9%.

Turning to `CC(NCc1ccccc1O)C12CC3CC(CC(C3)C1)C2` (configuration not stated), the Potency is 0.0944 µM (active).

Regarding `CCN(CC)CCNC(=O)C1CCCN(S(=O)(=O)c2ccccc2)CCC(=O)NCC1` (configuration not stated), the “activity change, negative = inhibition” value is 5.63%.

In the case of `COc1ccc(/C=N/Nc2cc(C)nc3ccccc23)cc1`, the Potency was 2.11 µM (active).

On to `CNC(=O)N1CCc2c(sc3ncnc(N(C)C)c23)C1`, for which the “activity change, negative = inhibition” value is 3.51%.

`CCOc1ccc(NC(=O)Nc2cc(OCC(F)(F)F)cc(OCC(F)(F)F)c2)cc1`: the Potency was 13.3 µM (active).

As for `O=C(CC1C(=O)NCCN1Cc1cccc(Oc2ccccc2)c1)NCc1ccco1` (configuration not stated), the “activity change, negative = inhibition” value was 45.2%.

Regarding `CCOc1ccc(OCC)c(NC(=O)c2nnn(CC(=O)Nc3cc(Cl)ccc3OC)c2N)c1`, the “activity change, negative = inhibition” value is 35%.

For the molecule `c1ccc(COc2cncc(-c3cccnc3)c2)cc1`, the “activity change, negative = inhibition” value is 1.56%.

For the molecule `CCN(Cc1ccccc1)Cc1c(O)ccc2oc(C)c(C(=O)Nc3ccccc3C)c12`, the Potency was 4.73 µM (active).

For `Cc1cc(N2CCC(N(C)C3CCCC3)CC2)nc2cc(O)ccc12`, the Potency is 5.96 µM (active).

Turning to `O=C(COc1ccccc1)N[C@H]1CO[C@H]2[C@@H]1OC[C@@H]2n1nnnc1Oc1ccc2c(c1)OCO2`, the “activity change, negative = inhibition” value is 28.9%.

For the molecule `COC(=O)[C@H](Cc1ccc(OC)cc1)NC(=O)[C@H]1CN(C(=O)c2ccc(N(C)C)cc2)CCN1C(=O)C1CCCCC1`, the Potency is 0.668 µM (active).

For the molecule `CC(=O)Nc1cccc(C(=O)N2CCC3(CC2)N=C(c2ccc(C)cc2)NO3)c1`, the Potency was 0.842 µM (active).

As to `Cc1ccccc1Oc1nc(-c2ccccn2)nc2ccccc12`, the Potency is 6.68 µM (active).

As to `CCc1cccc2c(C(CC(=O)N3CCC(C)CC3)c3cccc(C)c3)c[nH]c12` (configuration not stated), the Potency was 4.73 µM (active).

`CN(C)C(=O)C1CN(C(=O)NC2CCCCC2)CC12CCOCC2` (configuration not stated): the “activity change, negative = inhibition” value was 13.2%.

Regarding `C=CCCC(CN1CCCC1)Oc1ccc(C(=O)N2CCCC2)cn1` (configuration not stated), the Potency was 13.3 µM (active).

Consider `CC(=O)N1C[C@@H]2CCCN3CCC[C@@H]([C@H]23)[C@H]1CCCC(=O)Nc1ccccc1`, for which the “activity change, negative = inhibition” value was -1.67%.

Turning to `Cc1cc(Nc2cccc(F)c2)nc(NCc2ccccc2)n1`, the Potency was 8.41 µM (active).

`O=C1Cc2cc(S(=O)(=O)N3CCN(c4cccc(Cl)c4)CC3)ccc2N1`: the “activity change, negative = inhibition” value is -37.7%.

On to `Cc1nc(N2CCCC3(CN(C)C(=O)O3)C2)cc(-n2cccn2)n1` (configuration not stated), for which the “activity change, negative = inhibition” value was 31.3%.
